HepG2 tox-1: qHTS for Inhibitors of TGF-b: Cytotox Counterscreen; HepG2 CAGA-GFP viability, ATP luminescence, 18 h; Potency, µM (doses to about 46.1 µM), for inactives: at the top dose activity change, negative = cytotoxicity, actives largely listed as cytotoxic; hit rate 0.76% among 410,000; also: potency is read from the fitted curve at half-maximal effect
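CellTiter-Glo luminescence gave cytotoxicity after 18 hours at 37 degrees C. The cells were HepG2 CAGA-GFP in 1% FBS DMEM, stimulated with 500 pg/mL TGF-beta after compound addition. %Activity was normalised to no-cell wells (complete cell-killing) and DMSO (no toxicity), and curves were fitted and classified.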
DRD3 agonist: qHTS of D3 Dopamine Receptor Agonist: qHTS. D(3) dopamine receptor (Homo sapiens), P35462. D3R DiscoveRx beta-arrestin cells, luminescence, 90 min. max activation, %. hit rate 0.58% among 410,000; in the data active = max activation above about 30%; also: 0% is about no effect
Target sequence (P35462 whole entry, looked up): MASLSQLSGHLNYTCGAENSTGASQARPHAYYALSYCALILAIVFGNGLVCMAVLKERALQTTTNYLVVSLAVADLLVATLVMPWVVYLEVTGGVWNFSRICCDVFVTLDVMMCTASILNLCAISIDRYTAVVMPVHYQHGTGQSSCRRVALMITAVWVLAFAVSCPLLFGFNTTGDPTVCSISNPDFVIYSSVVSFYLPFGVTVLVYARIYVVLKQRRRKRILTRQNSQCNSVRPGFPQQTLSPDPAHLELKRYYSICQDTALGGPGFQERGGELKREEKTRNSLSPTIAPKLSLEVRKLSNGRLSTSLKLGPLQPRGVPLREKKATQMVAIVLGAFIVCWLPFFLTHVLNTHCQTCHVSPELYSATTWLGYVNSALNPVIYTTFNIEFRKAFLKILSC
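Agonist-mode cell screen: cells plated at 1500/well and incubated overnight at 37 °C, then exposed to library compounds for 90 min at 37 °C. Detection reagent was added for 30–60 min at room temperature, and luminescence was read.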
ATXN2 expr inh: Primary qHTS for Inhibitors of ATXN expression. HEK-293 ATXN2-luciferase reporter, luminescence, 24 h. Potency, µM (series often up to 57 µM), without a hit: top-dose activity change, negative = inhibition, most hits filed as inhibitors. hit rate 0.72% among 360,000; also: potency is read from the fitted curve at half-maximal effect; % is scaled to controls: 0 for no effect and ±100 for the full control effect; nearly all actives have a fitted effect of over 55% in size
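qHTS (up to 57 uM final) was run with 24 h compound exposure of reporter cells at 37 °C. Each well was multiplexed: SteadyGlo luminescence measured ATXN2-luciferase expression after a fluorogenic Gly-Phe-AFC viability readout (25 uM final).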
TGFb SMAD3 inh: qHTS for Inhibitors of TGF-b | HepG2 CAGA-GFP TGF-b/SMAD3 reporter, GFP fluorescence, 18 h; TGF-beta stimulated, 500 pg/mL final | Potency, µM (doses to about 46.1 µM), without a hit: at the top dose activity, negative = inhibition, hits mostly inhibitors | hit rate 1.2% among 410,000 | AID 588855, 2011; also: potency is read from the fitted curve at half-maximal effect; % is scaled to controls: 0 for no effect and ±100 for the full control effect; nearly all actives have a fitted effect of over 65% in size
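TGF-beta reporter screen: HEPG2 CAGA-GFP, 1% FBS, 500 pg/mL TGF-beta final, 18 h; per-cell GFP summed per well; curves fitted and categorized by class.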
DRD3 antagonist: qHTS of D3 Dopamine Receptor Antagonist: qHTS; D3R cells, DiscoveRx beta-arrestin luminescence, antagonist mode; active compounds read low; max response, negative = inhibition, %; hit rate 2.5% among 360,000; AID 652054, 2013; in the data active = max response below about -50%; inconclusive = no clear call, values can overlap the other calls; also: % is scaled to controls: 0 for no effect and ±100 for the full control effect
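Cells plated overnight at 1500 cells/well, then exposed to library compounds with dopamine controls for 90 minutes at 37 degrees C. DiscoveRx reagent added for 30–60 minutes at room temperature; luminescence read, quantitative HTS format.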
S2 tox: Viability Counterscreen for Primary qHTS for Inhibitors of ATXN expression; Potency, µM (highest dose often 56.7 µM), most hits filed as cytotoxic; S2 cells (HEK-293 line with an ATXN2-luciferase reporter) viability, CellTiter-Fluor protease fluorescence, 24 h; AID 651635, 2014; hit rate 0.49% among 400,000; also: potency is read from the fitted curve at half-maximal effect; nearly all actives have a fitted effect of over 40% in size
TGFb confirm: qHTS for Inhibitors of TGF-b: Confirmation of Cherry Picks; HepG2 CAGA-GFP TGF-b reporter, GFP fluorescence, 18 h; cells stimulated with TGF-beta, 500 pg/mL; shares compounds with TGFb SMAD3 inh; Potency, µM (titrated, usually from 46.1 µM), without a hit: at the highest dose activity, negative = inhibition, usual class: inhibitors; hit rate 63% among 1,600; also: potency is read from the fitted curve at half-maximal effect; % is scaled to controls: 0 for no effect and ±100 for the full control effect; nearly all actives have a fitted effect of over 65% in size
HepG2 tox-2: qHTS for Inhibitors of TGF-b: Cytotox Counterscreen for Cherry Picks; shares compounds with TGFb SMAD3 inh; HepG2 CAGA-GFP viability, ATP luminescence, 18 h; cells stimulated with TGF-beta, 500 pg/mL; Potency, µM (series often up to 46.1 µM), without a hit: at the top dose activity, negative = cytotoxicity, hits mostly inhibitors; hit rate 27% among 1,600; AID 720535, 2013; also: potency is read from the fitted curve at half-maximal effect; % is scaled to controls: 0 for no effect and ±100 for the full control effect; nearly all actives have a fitted effect of over 70% in size
TGFb CCL64 inh: qHTS for Inhibitors of TGF-b: CCL64 Cells Orthogonal Assay for Cherry Picks | Potency, µM (doses to about 46.1 µM), inactives show at the top dose activity, negative = inhibition, most hits filed as inhibitors | AID 720536, 2013 | shares compounds with TGFb SMAD3 inh | hit rate 41% among 1,600 | CCL64 CAGA-GFP reporter, TGF-b stimulated, GFP fluorescence, 18 h; also: potency is read from the fitted curve at half-maximal effect; nearly all actives have a fitted effect of over 65% in size
COP TGFb inh: qHTS for Inhibitors of TGF-b: Hit Validation in HepG2 Cells using COP promoter | Potency, µM (doses to about 46.1 µM), inactives show top-dose activity, negative = inhibition, hits mostly inhibitors | AID 720537, 2013 | shares compounds with TGFb SMAD3 inh | HepG2 COP-GFP TGF-b reporter, GFP fluorescence, 18 h; cells stimulated by added recombinant TGF-beta | hit rate 3% among 1,600; also: potency is read from the fitted curve at half-maximal effect; nearly all actives have a fitted effect of over 70% in size
An asterisk follows results filed as active; i = inactive; ? = inconclusive; · = no result shown. Hits are enriched below; roughly 4.8% of the tested compounds scored in any of these assays. Unless noted, calls follow the shape of the dose curve; as a rule, active = well fitted curve in the direction sought with a large enough effect; inconclusive = small, poorly fitted or top-dose-only effect, or another doubt; inactive = no such curve, though single readings can be large; an effect the other way counts as inactive or inconclusive.

SMILES	HepG2 tox-1	DRD3 agonist	ATXN2 expr inh	TGFb SMAD3 inh	DRD3 antagonist	S2 tox	TGFb confirm	HepG2 tox-2	TGFb CCL64 inh	COP TGFb inh
COc1ccc(CNC(=O)CSc2nnc3c(n2)[nH]c2ccc(C)cc23)cc1	3%	-1	8%	15%	2	i	·	·	·	·
Oc1cccc2[nH]ccc12	·	·	8%	·	·	i	·	·	·	·
Cc1cc2nc(-c3ccc(F)cc3)c(CC(C)(C)C)n2c(C)c1Br	-33%	-7	-22%	10µM*	-19	?	?	?	?	-3%
CCCN(CCC)CCNC(=O)c1cc2c(-c3ccc(Cl)cc3)nn(C)c2s1	-14%	-10	?	-11%	?	?	·	·	·	·
CCOC(=O)c1c(C)nc2c(c1-c1cc(OC)ccc1OC)C(=O)c1ccccc1-2	1%	1	·	-28%	8	·	·	·	·	·
CCSc1nnc2c(n1)OC(CC)N(C(C)=O)c1ccccc1-2 (configuration not stated)	-2%	-6	5%	9%	·	?	·	·	·	·
Cc1cccc(CN2C(=O)NC(c3ccccc3)(c3ccccc3)C2=O)c1	-26%	-13	?	22µM*	?	i	?	?	?	60%
COc1ccc2[nH]c3c(N4CCc5ccccc5C4)ncnc3c2c1	-52%	4	?	7.1µM*	0	?	?	23µM*	18µM*	?
CCCCn1c(NC(=O)c2ccco2)c(S(=O)(=O)c2ccc(C)cc2)c2nc3ccccc3nc21	-6%	-2	2%	?	0	·	3%	-20%	16µM*	32%
Cc1ccc(COc2ccccc2-c2cc(C(=O)N/N=C/c3cccnc3)[nH]n2)cc1	-21%	-13	?	11µM*	-13	?	?	?	23µM*	19%
COC(=O)c1c(OCc2cccnc2)cc(=O)n2c1CCN(C(=O)c1c3c(nn1C)CCCC3)CC2	·	·	·	·	·	i	·	·	·	·
CCC(C)Sc1ccc([C@@H]2[C@@H]3C(=O)N(CC)C(=O)[C@@H]3[C@]3(C(=O)OC)CCCCN23)cc1OC (some centres not stated)	-7%	11	-5%	?	16	i	?	2%	-23%	5%
Cc1ccc2oc(=O)c3cc(C(=O)Nc4cccc(C#N)c4)sc3c2c1	-2%	0	3%	-4%	·	i	·	·	·	·
COc1ccccc1NS(=O)(=O)c1cccc(NC(=O)Nc2ccccc2)c1	-25%	3	-29%	10µM*	8	i	?	?	?	57%
COC(=O)CC1Oc2ccc(Cl)cc2-n2cc(-c3ccc(C)cc3)nc21 (configuration not stated)	-10%	-15	-2%	-8%	·	i	·	·	·	·
CC(C)CSc1ccccc1NC(=O)c1sc2nc(-c3ccncc3)ccc2c1N	-58%	-4	6%	-8%	·	i	·	·	·	·
O=C(C[n+]1c2ccccc2cc2ccccc21)c1ccc(F)cc1	-28%	·	·	-2%	·	·	·	·	·	·
COc1ccc(/C=C2\COc3ccccc3C2=O)cc1OC	1%	0	4%	16µM*	11	i	?	?	18µM*	6%
Cc1ccc(CN2CCCC(C(=O)N3CCCC3)C2)cc1 (configuration not stated)	-4%	-1	3%	4%	-8	i	·	·	·	·
COc1cc(/C=C(/C(=O)c2cccs2)c2nc3ccccc3[nH]2)ccc1O	-22%	-28	?	16µM*	-19	?	7.3µM*	13µM*	13µM*	71%
CCCN(CCC(=O)Nc1cc(OC)cc(OC)c1)CC1CC1	3%	-4	0%	0%	22	i	·	·	·	·
Brc1cc(Br)c2ncnc(N3CCCCC3)c2c1	-40%	-4	-23%	6.3µM*	21	i	9.2µM*	4.1µM*	?	42%
O=[N+]([O-])c1cccc(NC(=S)Nc2nc(-c3ccccc3Cl)cs2)c1	-28%	-13	-36%	3.5µM*	-11	?	3.7µM*	6.5µM*	6.5µM*	47%
CN(Cc1cccc(Cl)c1Cl)C(=O)c1cccc(S(=O)(=O)N2CCN(Cc3ccccc3)CC2)c1	-1%	-6	-23%	8.9µM*	-4	?	10µM*	?	?	13%
Cc1cc(C(=O)N2CCN(C/C=C/c3ccccc3)CC2)cs1	-8%	25	5%	16µM*	?	i	?	-17%	9%	-22%
CCN1CCN(Cc2ccc(NC(=O)CC3Oc4ccc(C)cc4NC3=O)cc2)CC1 (configuration not stated)	0%	-9	8%	1%	-10	i	·	·	·	·
Cc1ccccc1C(=O)c1c[nH]c(C(=O)N2CCN(c3ccccc3F)CC2)c1	15%	-4	-3%	?	-2	i	13µM*	-19%	?	3%

From PubChem BioAssay
